# Measurements published in PubChem BioAssay (NCI).
# Compounds without any hit were thinned out: in the full panel of roughly 83,000, 20% have a hit.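 Note: values are percent growth. 100 is the growth of untreated cells, values between 100 and 0 indicate rising inhibition; between -100 and 0 indicates cell death.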 Activity calls are given as the source filed them. The calls were made as follows: active = growth percent below 10; inactive = the rest.
# Test system: NCI-H322M lung
# Test: NCI-60 one-dose screen, 48 h (100 = growth as untreated, 0 = no growth, -100 = all killed)
# Settings: 10 µM unless noted
row,Compound,growth
1,COc1ccc(NC(=O)c2ccccc2-c2ccccc2)c(C(N)=O)c1,58.7% (inactive)
2,CC(=O)N1N=C(c2ccc(Cl)cc2)CC1c1c(C)nn(-c2ccccc2)c1N(C)Cc1ccccc1 (centres undefined),91.4% (inactive)
3,O=C(N/N=C/c1cccc(O)c1O)c1ccccc1,13.9% (inactive)
4,Clc1ccc(C2c3ccccc3-c3nccn32)c(Cl)c1 (centres undefined),88.1% (inactive)
5,OCc1n(Cc2ccc3ccccc3c2)cc[n+]1Cc1ccc2ccccc2c1,78.9% (inactive)
6,CCOC(=O)c1cnc2c(C)cc(C)cc2c1NCCCN(C)C,20.9% (inactive)
7,Cc1nn(-c2ccccc2)cc1/C=C1\SC(N2CCCCC2)=NC1=O,100% (inactive)
8,OCCCc1n(Cc2ccc3ccccc3c2)c2ccccc2[n+]1Cc1ccc2ccccc2c1,49.9% (inactive)
9,Cc1ccccc1NC(=O)NC(CC(N)=O)c1ccc2c(c1)nc(-c1cccc(Oc3ccc(C(C)(C)C)cc3)c1)n2CCCN1CCCCC1C (centres undefined),65% (inactive)
10,CC[C@@H](C)/C=C(C)/C=C/C(=O)c1c(O)c(-c2ccc(O)cc2)cn(OC2CC(=O)CCC(C)OC(=O)CC2O)c1=O (some centres undefined),5.13% (active)
11,COc1ccc2c(c1)c(CC(=O)[Se]C)c(C)n2C(=O)c1ccc(Cl)cc1,55.8% (inactive)
12,CC(=O)/C(=C/c1ccc(Cl)cc1)C(=O)c1ccccc1,101% (inactive)
13,O=C1c2cccc(NCCN=Cc3ccccc3O)c2C(=O)c2c(NCCN=Cc3ccccc3O)cccc21,-19.2% (active)
14,c1ccc(CN=C(NCc2ccccc2)NCc2ccccc2)cc1,75.6% (inactive)
15,COc1ccccc1-n1c(-c2ccc(O)cc2C)cn2c3c(=O)[nH]c(=O)n(C)c3nc12,113% (inactive)
16,COc1ccc(-c2cnc(SCC(=O)Nc3ccc(-c4nc5ccccc5s4)cc3)n2-c2ccc(OC)cc2)cc1,102% (inactive)
17,COc1cc(Cl)cc(-c2nn(-c3cccc(NC(=O)c4cc(C(F)(F)F)cc(C(F)(F)F)c4)c3)cc2-c2ccncc2)c1,80.3% (inactive)
18,COc1c(O)cc2c(c1CC=C(C)C)OC(=O)c1c(cc(O)c(CC=C(C)C)c1O)O2,77.1% (inactive)
19,O=C1/C(=C/c2cccc(Cl)c2)CCc2ccccc21,98.5% (inactive)
20,CCNCCCn1c2c(c3ccc(F)cc3c1=O)C(=O)c1cc(OC)cnc1-2,-3.52% (active)
21,CCN(CC)c1ccc(N=C2C=CC(=O)C=C2NC(C)=O)cc1,105% (inactive)
22,N#Cc1c(-c2ccccc2)cc(-c2ccccc2)n(CCC(=O)O)c1=O,91.2% (inactive)
23,COc1ccc2nc(NC(=O)CN3CCn4c(nnc4C(F)(F)F)C3)sc2c1,98.5% (inactive)
24,O=C1NC(=O)/C(=C\c2ccco2)S1,111% (inactive)
25,O=C1CNc2cc(Cl)ccc2N1,106% (inactive)

# Test system: HOP-62 NSCLC
# Test: as above
# Settings: 10 µM unless noted
row,Compound,growth
1,CC(C)=CCCC(C)c1ccc(C)c2c1OCN(CC1CCNCC1)C2 (centres undefined),95.4% (inactive)
2,COc1ccc(C2CC(c3ccc4c(c3)OCO4)=NN2C=O)cc1 (centres undefined),102% (inactive)
3,COc1cc(-c2nc3sc4c(c3c(=O)[nH]2)CCCCCC4)cc(OC)c1OC,29.6% (inactive)
4,O=C(C(=O)N1CCOCC1)c1cn(CCCn2cc(C(=O)C(=O)N3CCOCC3)c3ccccc32)c2ccccc12,103% (inactive)
5,COc1ccc(/C=C2/SC(=Nc3c(C)nn(-c4ccccc4)c3N)NC2=O)cc1,53% (inactive)
6,C/C(=C\CCc1ccoc1)CC/C=C(\C)CCCN1CCOCC1,69.1% (inactive)
7,CO[C@H]1/C=C/O[C@@]2(C)Oc3c(C)c(O)c4c(O)c(c(/C=N/N5C(C)CN(Cc6ccc(C#N)cc6)CC5C)c(O)c4c3C2=O)NC(=O)/C(C)=C\C=C\[C@H](C)[C@H](O)[C@@H](C)[C@@H](O)[C@@H](C)[C@H](OC(C)=O)[C@@H]1C (some centres undefined),43.8% (inactive)
8,CCOC(=O)CNC(=O)C1(NC(=O)CNC(=O)OCc2ccccc2)CCCC1,112% (inactive)
9,COc1cnc2c(c1)C(=O)c1c-2n(CCCNC(C)C)c(=O)c2cc(F)ccc12,-35.8% (active)
10,Nc1ccc2c(c1Br)Cc1ccccc1-2,97.8% (inactive)
11,O=C1OC2(c3ccccc31)c1ccccc1-c1ccccc12,93.8% (inactive)
12,CCCCCCCCN(CCO)CCCCCCCC,103% (inactive)
13,Nc1ccc2c(c1)C(=O)c1cc(Cl)c(Cl)cc1-2,94.2% (inactive)
14,O=C(/C=C/c1cccc(Nc2ccnc3cc(Cl)ccc23)c1)c1ccc(Cl)cc1,50.2% (inactive)
15,COc1ccc(NC(=O)c2ccccc2-c2ccccc2)c(C(N)=O)c1,45.3% (inactive)
16,CC(=O)N1N=C(c2ccc(Cl)cc2)CC1c1c(C)nn(-c2ccccc2)c1N(C)Cc1ccccc1 (centres undefined),74.3% (inactive)
17,O=C(N/N=C/c1cccc(O)c1O)c1ccccc1,25.9% (inactive)
18,Clc1ccc(C2c3ccccc3-c3nccn32)c(Cl)c1 (centres undefined),78.2% (inactive)
19,OCc1n(Cc2ccc3ccccc3c2)cc[n+]1Cc1ccc2ccccc2c1,75% (inactive)
20,CCOC(=O)c1cnc2c(C)cc(C)cc2c1NCCCN(C)C,21.4% (inactive)

row,Compound,growth
1,Cc1nn(-c2ccccc2)cc1/C=C1\SC(N2CCCCC2)=NC1=O,103% (inactive)
2,OCCCc1n(Cc2ccc3ccccc3c2)c2ccccc2[n+]1Cc1ccc2ccccc2c1,37.5% (inactive)
3,Cc1ccccc1NC(=O)NC(CC(N)=O)c1ccc2c(c1)nc(-c1cccc(Oc3ccc(C(C)(C)C)cc3)c1)n2CCCN1CCCCC1C (centres undefined),25.8% (inactive)
4,CC[C@@H](C)/C=C(C)/C=C/C(=O)c1c(O)c(-c2ccc(O)cc2)cn(OC2CC(=O)CCC(C)OC(=O)CC2O)c1=O (some centres undefined),7.07% (active)
5,COc1ccc2c(c1)c(CC(=O)[Se]C)c(C)n2C(=O)c1ccc(Cl)cc1,-0.299% (active)
6,CC(=O)/C(=C/c1ccc(Cl)cc1)C(=O)c1ccccc1,95.5% (inactive)
7,O=C1c2cccc(NCCN=Cc3ccccc3O)c2C(=O)c2c(NCCN=Cc3ccccc3O)cccc21,17.6% (inactive)
8,c1ccc(CN=C(NCc2ccccc2)NCc2ccccc2)cc1,78.6% (inactive)
9,COc1ccccc1-n1c(-c2ccc(O)cc2C)cn2c3c(=O)[nH]c(=O)n(C)c3nc12,79.3% (inactive)
10,COc1ccc(-c2cnc(SCC(=O)Nc3ccc(-c4nc5ccccc5s4)cc3)n2-c2ccc(OC)cc2)cc1,106% (inactive)
11,COc1cc(Cl)cc(-c2nn(-c3cccc(NC(=O)c4cc(C(F)(F)F)cc(C(F)(F)F)c4)c3)cc2-c2ccncc2)c1,103% (inactive)
12,COc1c(O)cc2c(c1CC=C(C)C)OC(=O)c1c(cc(O)c(CC=C(C)C)c1O)O2,6.39% (active)
13,O=C1/C(=C/c2cccc(Cl)c2)CCc2ccccc21,105% (inactive)
14,CCNCCCn1c2c(c3ccc(F)cc3c1=O)C(=O)c1cc(OC)cnc1-2,-29% (active)
15,CCN(CC)c1ccc(N=C2C=CC(=O)C=C2NC(C)=O)cc1,107% (inactive)
16,N#Cc1c(-c2ccccc2)cc(-c2ccccc2)n(CCC(=O)O)c1=O,51.9% (inactive)
17,COc1ccc2nc(NC(=O)CN3CCn4c(nnc4C(F)(F)F)C3)sc2c1,88.1% (inactive)
18,O=C1NC(=O)/C(=C\c2ccco2)S1,90.7% (inactive)
19,O=C1CNc2cc(Cl)ccc2N1,99.2% (inactive)
